For 5 compounds, composite z-score and z-score results are on record in PubChem BioAssay.

Test [1] can be described thus: small molecules captured by biotinylated probe aFSTL3 – biochemical, small-molecule microarray, fluorescence 635/667, stem cell growth factor project, primary screen (AID 1064).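 Note: measures binding of the biotinylated anti-FSTL3 antibody to printed compounds.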 As to conditions: higher = more signal.
Test [2] in a line: binders from COS7 lysate, DM2A8 probe, primary screen, torsin A project, cell lysate, small-molecule microarray, fluorescence 635/667 (AID 1065). To be noted: higher = more signal, COS7 lysate expressing mutant human TOR1A.
A short description of test [3]: small molecules captured by biotinylated probe aFGF2 – biochemical, small-molecule microarray, fluorescence 635/667, stem cell growth factor project, primary screen (AID 1067).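 Note: measures binding of biotinylated aFGF2 protein to printed compounds on slides; z-score merges feature fluorescence and signal-to-noise across triplicate slides.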 As to conditions: higher = more signal.
Test [4] is described as follows: small molecules captured by biotinylated probe aFGF10 – biochemical, small-molecule microarray, fluorescence 635/667, stem cell growth factor project, primary screen (AID 1071).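 Note: score merges 667 nm spot intensity and signal to noise from triplicate slides.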 As to conditions: higher = more signal.
The target in test [5] is Neurogenic locus notch homolog protein 2 (Homo sapiens) (UniProt Q04721). Briefly: small molecules binding Notch2 protein – biochemical, small-molecule microarray, 635 nm fluorescence, stem cell growth factors, primary screen (AID 1073). As to conditions: higher = more signal.
Neurogenic locus notch homolog protein 2 (Homo sapiens), sequence (Q04721 whole entry, looked up, canonical isoform): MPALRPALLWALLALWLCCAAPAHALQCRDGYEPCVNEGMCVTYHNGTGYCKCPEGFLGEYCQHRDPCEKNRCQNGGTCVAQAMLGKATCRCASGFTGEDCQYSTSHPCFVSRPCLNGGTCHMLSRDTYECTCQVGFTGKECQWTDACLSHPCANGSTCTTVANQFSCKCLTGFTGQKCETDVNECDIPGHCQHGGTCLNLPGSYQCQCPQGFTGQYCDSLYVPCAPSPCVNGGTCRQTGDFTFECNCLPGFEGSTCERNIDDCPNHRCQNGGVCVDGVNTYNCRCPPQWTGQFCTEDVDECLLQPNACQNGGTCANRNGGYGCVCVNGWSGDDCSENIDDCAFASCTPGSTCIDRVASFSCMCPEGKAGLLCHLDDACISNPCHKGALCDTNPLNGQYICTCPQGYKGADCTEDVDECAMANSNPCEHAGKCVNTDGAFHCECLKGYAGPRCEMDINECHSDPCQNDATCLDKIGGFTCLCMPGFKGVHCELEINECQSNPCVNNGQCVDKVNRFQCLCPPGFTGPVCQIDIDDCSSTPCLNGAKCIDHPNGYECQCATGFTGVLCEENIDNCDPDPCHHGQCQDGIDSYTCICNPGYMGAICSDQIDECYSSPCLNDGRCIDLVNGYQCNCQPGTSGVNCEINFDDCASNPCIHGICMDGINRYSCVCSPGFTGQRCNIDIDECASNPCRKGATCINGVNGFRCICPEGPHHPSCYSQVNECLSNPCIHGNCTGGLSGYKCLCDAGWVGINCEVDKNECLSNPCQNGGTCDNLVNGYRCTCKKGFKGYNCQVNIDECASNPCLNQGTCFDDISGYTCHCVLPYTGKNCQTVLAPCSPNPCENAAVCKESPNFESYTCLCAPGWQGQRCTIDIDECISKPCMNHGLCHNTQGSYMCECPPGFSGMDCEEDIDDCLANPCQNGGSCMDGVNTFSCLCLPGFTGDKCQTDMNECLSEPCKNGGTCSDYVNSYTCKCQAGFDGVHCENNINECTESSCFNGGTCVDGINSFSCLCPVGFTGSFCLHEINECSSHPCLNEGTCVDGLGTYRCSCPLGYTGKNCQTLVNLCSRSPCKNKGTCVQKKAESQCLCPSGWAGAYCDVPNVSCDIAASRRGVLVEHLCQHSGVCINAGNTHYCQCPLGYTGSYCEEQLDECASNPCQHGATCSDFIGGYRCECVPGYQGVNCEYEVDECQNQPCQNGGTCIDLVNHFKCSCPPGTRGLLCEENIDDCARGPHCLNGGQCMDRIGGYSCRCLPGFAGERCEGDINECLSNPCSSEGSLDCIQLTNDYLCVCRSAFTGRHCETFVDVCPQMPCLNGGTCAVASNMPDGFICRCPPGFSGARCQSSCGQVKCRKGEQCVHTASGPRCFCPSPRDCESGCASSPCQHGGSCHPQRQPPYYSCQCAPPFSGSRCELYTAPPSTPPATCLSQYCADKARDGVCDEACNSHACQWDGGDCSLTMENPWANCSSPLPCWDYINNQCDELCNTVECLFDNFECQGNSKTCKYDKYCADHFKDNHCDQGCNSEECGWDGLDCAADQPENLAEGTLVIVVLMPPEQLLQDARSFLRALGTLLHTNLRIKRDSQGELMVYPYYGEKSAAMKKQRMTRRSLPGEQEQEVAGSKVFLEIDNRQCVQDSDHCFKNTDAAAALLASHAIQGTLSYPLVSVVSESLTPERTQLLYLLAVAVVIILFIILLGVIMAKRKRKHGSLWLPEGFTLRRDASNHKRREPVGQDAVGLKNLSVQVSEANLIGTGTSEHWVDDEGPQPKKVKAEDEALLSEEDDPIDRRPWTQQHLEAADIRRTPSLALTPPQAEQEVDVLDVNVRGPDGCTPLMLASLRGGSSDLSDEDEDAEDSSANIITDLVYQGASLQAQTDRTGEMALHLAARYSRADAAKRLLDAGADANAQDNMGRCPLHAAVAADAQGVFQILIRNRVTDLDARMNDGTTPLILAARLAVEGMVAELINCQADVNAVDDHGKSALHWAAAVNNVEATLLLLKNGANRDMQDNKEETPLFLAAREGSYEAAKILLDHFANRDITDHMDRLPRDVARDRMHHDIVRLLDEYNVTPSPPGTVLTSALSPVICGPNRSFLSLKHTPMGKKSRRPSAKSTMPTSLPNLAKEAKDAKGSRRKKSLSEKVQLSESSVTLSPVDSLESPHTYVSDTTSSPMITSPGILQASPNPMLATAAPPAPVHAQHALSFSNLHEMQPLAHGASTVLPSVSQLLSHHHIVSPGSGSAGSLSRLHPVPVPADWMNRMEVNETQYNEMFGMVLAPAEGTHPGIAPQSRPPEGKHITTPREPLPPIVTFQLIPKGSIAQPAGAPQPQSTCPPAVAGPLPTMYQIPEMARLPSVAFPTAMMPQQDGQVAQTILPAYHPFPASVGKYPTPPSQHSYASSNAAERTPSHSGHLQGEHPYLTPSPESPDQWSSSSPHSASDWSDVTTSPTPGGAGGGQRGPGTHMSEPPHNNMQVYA
Test [6] deals with Pro-neuregulin-1, membrane-bound isoform (Homo sapiens) (UniProt Q02297). Briefly: small molecules binding neuregulin-1 protein – biochemical, small-molecule microarray, fluorescence 635/667, psychiatric disease protein project, primary screen (AID 1075).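 Note: score combines 667 nm spot fluorescence with signal to noise.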 To be noted: NRG1 binding, 635 nm fluorescence, higher = more signal.
Test [7] concerns Neuregulin-1 EGF-like domain. Kind of test: small molecules binding NRG1 EGF domain – biochemical, small-molecule microarray, 635 nm fluorescence, primary screen (AID 1081).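 Note: binding of the protein to compounds printed on small-molecule microarray slides.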 As to conditions: higher = more signal.
Test [8] can be described thus: FRG1 expression reporter modulators in myotubes – cell-based, C2C12 myotubes, firefly/Renilla luciferase, luminescence, FRG1 inhibition for FSHD, primary screen (AID 1084). As to conditions: FRG1 promoter luciferase, higher = more signal, called active from +8 up or from −8 down.
A short description of test [9]: small molecules captured by biotinylated probe aFST – biochemical, small-molecule microarray, fluorescence 635/667, stem cell growth factor project, primary screen (AID 1086).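 Note: score merges 667 nm fluorescence with signal-to-noise of each printed compound spot.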 To be noted: higher = more signal.
Test [10] is described as follows: binders of probe aHhip on microarray, primary screen, stem cell growth factor project, biochemical, small-molecule microarray, fluorescence 635/667 (AID 1087).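 Note: score merges spot fluorescence at 667nm with spot signal to noise ratio.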 To be noted: higher = more signal.
The subject of test [11] is PRMT1 (protein arginine N-methyltransferase 1). Kind of test: small molecules binding arginine methyltransferase PRMT1 – biochemical, small-molecule microarray, 635 nm fluorescence, primary screen (AID 1088).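 Note: binding of Prmt1 protein to compounds spotted on small-molecule microarray slides.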 To be noted: higher = more signal.
Test [12] is described as follows: growth effects on S. cerevisiae YJM789 – YJM789 clinical isolate, OD600, 24 h, basal, primary screen (AID 1089).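 Note: growth of clinical yeast isolate S. cerevisiae YJM 789 seeded 1000 cells per well; test concentration not given here.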 As to conditions: higher = more signal, called active from +8 up or from −8 down.
The nature of test [13]: S. pombe growth modifiers, basal conditions – strain 972, OD600, 24 h, no modulator, primary screen (AID 1090).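 Note: basal condition with compound alone and no growth modifier present; test concentration not given here.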 As to conditions: S. pombe 972 growth, higher = more signal, called active from +8 up or from −8 down.
The nature of test [14]: budding yeast growth modifiers under rapamycin – strain BY4716, OD600, 96 h, primary screen (AID 1091). Note: test concentration not given here. To be noted: S. cerevisiae BY4716 + rapamycin, higher = more signal, called active from +8 up or from −8 down.
Test [15] has as its target Torsin-1A-interacting protein 2 (Homo sapiens) (UniProt Q8NFQ8). Kind of test: small molecules binding lysate-expressed LULL1 – cell lysate, human LULL1 lysate, 635/667 nm fluorescence, primary screen (AID 1092).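 Note: probe is lysate of COS7 cells overexpressing human LULL1; score merges per-feature 667 nm fluorescence with signal-to-noise.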 To be noted: small-molecule microarray, hLULL1 lysate binding, 635 nm fluorescence; higher = more signal.
A short description of test [16]: optical density change of DRC41 E. coli – strain DRC41, OD650, 24 h, E. coli filamentation project, primary screen (AID 1093).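 Note: MC1000 strain lacking acrAB efflux and sulA so SOS filamentation is blocked; test concentration not given here.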 To be noted: E. coli DRC41 growth, higher = more signal, called active from +8 up or from −8 down.
Test [17] can be described thus: probe aLefty2 binding to arrayed compounds – biochemical, biotinylated probe, 635/667 nm fluorescence, primary screen (AID 1094).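 Note: score merges spot fluorescence near 667 nm with spot signal-to-noise ratio.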 As to conditions: small-molecule microarray, higher = more signal.
The subject of test [18] is Noggin (protein binding on small-molecule microarray). Briefly: small molecules binding Noggin protein – biochemical, 635/667 nm fluorescence, primary screen (AID 1095).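 Note: score merges 667 nm feature fluorescence with signal to noise over triplicate slides.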 To be noted: 635 nm fluorescence, higher = more signal.
The target in test [19] is Neurogenic locus notch homolog protein 3 (Homo sapiens) (UniProt Q9UM47). Briefly: small molecules binding NOTCH3 protein – biochemical, 635/667 nm fluorescence, primary screen (AID 1096). As to conditions: small-molecule microarray, 635 nm fluorescence, higher = more signal.
Neurogenic locus notch homolog protein 3 (Homo sapiens), sequence (Q9UM47 whole entry, looked up): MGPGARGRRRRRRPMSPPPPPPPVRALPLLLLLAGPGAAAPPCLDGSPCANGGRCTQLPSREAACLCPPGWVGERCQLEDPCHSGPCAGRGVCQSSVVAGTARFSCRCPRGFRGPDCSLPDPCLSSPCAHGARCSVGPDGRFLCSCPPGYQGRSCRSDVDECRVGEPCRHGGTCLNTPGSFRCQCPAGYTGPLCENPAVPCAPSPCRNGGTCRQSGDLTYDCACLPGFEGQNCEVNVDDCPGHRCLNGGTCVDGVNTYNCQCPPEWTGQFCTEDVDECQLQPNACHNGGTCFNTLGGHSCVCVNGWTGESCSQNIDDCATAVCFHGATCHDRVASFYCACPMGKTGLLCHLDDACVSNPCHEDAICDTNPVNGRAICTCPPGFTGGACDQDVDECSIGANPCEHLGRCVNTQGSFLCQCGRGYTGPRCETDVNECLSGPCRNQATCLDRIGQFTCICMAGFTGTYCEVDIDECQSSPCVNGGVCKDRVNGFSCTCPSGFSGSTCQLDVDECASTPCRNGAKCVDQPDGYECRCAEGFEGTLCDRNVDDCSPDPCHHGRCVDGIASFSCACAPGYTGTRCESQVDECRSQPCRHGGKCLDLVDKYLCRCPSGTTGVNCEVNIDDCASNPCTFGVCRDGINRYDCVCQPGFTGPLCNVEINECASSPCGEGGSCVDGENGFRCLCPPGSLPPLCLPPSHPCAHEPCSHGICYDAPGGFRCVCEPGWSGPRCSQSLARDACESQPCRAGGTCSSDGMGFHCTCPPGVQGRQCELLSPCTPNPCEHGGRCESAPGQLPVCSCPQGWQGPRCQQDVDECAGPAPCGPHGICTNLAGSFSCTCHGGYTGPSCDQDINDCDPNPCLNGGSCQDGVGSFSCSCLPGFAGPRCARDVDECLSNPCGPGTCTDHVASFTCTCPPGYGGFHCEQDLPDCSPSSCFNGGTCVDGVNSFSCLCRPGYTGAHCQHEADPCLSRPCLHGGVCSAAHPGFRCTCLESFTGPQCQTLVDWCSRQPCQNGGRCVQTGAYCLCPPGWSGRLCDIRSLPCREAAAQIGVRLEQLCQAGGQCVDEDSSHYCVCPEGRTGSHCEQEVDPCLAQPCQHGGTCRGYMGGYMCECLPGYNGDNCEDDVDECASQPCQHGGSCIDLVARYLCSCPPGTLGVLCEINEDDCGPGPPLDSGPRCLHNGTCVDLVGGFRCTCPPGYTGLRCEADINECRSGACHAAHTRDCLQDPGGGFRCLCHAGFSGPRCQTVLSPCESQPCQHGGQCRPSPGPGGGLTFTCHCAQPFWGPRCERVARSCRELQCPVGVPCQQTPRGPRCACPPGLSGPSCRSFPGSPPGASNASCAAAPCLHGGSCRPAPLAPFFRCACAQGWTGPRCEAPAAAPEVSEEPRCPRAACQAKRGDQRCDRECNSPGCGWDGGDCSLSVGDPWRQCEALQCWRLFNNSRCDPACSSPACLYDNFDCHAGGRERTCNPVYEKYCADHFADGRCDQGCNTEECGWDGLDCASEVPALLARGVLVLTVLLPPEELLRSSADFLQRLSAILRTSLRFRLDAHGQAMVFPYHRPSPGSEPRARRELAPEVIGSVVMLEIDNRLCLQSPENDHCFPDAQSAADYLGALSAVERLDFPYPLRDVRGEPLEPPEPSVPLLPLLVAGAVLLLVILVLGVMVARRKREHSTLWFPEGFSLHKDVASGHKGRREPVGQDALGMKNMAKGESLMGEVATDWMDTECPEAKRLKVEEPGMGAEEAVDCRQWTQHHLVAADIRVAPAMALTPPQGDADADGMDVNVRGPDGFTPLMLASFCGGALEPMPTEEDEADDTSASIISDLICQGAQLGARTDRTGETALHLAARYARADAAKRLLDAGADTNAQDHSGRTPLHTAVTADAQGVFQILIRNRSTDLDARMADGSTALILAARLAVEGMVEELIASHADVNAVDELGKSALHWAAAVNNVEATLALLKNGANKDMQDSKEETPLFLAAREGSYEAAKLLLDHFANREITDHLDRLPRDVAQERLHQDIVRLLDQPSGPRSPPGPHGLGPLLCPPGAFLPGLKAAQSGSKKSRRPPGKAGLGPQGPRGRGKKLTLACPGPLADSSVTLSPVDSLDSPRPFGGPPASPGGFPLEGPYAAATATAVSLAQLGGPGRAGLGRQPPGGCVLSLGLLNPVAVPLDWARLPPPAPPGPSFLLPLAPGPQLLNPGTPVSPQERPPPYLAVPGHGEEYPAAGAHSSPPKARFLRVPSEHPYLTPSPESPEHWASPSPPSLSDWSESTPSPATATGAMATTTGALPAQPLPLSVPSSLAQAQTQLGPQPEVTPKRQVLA
Test [20] in a line: probe aEGFR binding to arrayed compounds – biochemical, biotinylated probe, 635/667 nm fluorescence, primary screen (AID 1097).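 Note: probe is a biotinylated anti-EGFR antibody binding compounds printed on slides; score combines fluorescence near 667 nm and signal to noise of each spot.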 As to conditions: small-molecule microarray, higher = more signal.

Structures are written as SMILES. The source made the active and inactive calls.

Turning to `Cc1cc(C)c(C(O)C2C=CC3C(=O)NC(=O)C3N2Nc2ccc(Cl)cc2Cl)c(C)c1` (stereo not given), the composite z-score in [1] was 0.246; in test [2], -0.33; in test [3] it was 0.059; in test [4], 0.495; in [5], 1.49; in test [6] it was 1.65. Further, the composite z-score is 1.01 in [7]; 1.64 in test [9]; -0.0618 in [10]; 1.2 in test [11]; 3.42 in test [15]; 0.114 in test [17]. For the same compound, the composite z-score in test [18] was 0.364; in test [19], 0.874; in test [20], -0.0581. Moreover, the z-score was 2.81 (inactive) in test [8]; -1.67 (inactive) in [12]; -3.28 (inactive) in test [13]; 2.14 (inactive) in test [14]; -2.14 (inactive) in test [16].

Turning to `COC(=O)[C@@]1(Cc2ccc(F)cc2)[C@H]2c3cc(C(=O)N(C)C)n(CCc4ccc(O)c(OC)c4)c3C[C@H]2CN1C(=O)c1ccccc1`, the composite z-score in test [1] is 1.71; in test [2], 0.245; in test [3], 0.735; in [4] it was 1.27; in test [5], 1.27; in test [6], -0.0157. Further, the composite z-score is 1.03 in [7]; 1.7 in test [9]; 0.372 in test [10]; -0.646 in [11]; 1.01 in test [15]; 1.42 in test [17]. Moreover, the figures for the composite z-score in test [18], in [19] and in test [20] were 0.446, 0.237 and 1.25, respectively. Besides, the z-score in test [8] is 0.245 (inactive); in test [12] it was 0.503 (inactive); in [13], 0.459 (inactive); in test [14], 0.689 (inactive); in test [16] it was -0.849 (inactive).

On to `COCCCNC(=O)[C@]1(CCS(=O)(=O)c2ccccc2)N=C(c2ccc(OCCCO)cc2)O[C@@H]1c1ccccc1N=[N+]=[N-]`, for which the composite z-score in test [1] came to 1.42; in [2] it was 0.769; in test [3], 0.263; in test [4], 1.11; in test [5], 0.984; in test [6], 0.977. Also, the composite z-score was 1.01 in [7]; 1.98 in [9]; -0.202 in [10]; 1.38 in test [11]; 2.93 in test [15]; 0.106 in test [17]. The composite z-score is -0.122 in test [18], 0.349 in [19] and 0.287 in test [20]. The z-score in test [8] is 4.31 (inactive); in test [12] it was 0.371 (inactive); in [13], 0.61 (inactive); in test [14] it was 3.42 (inactive); in test [16] it was 0.464 (inactive).

In the case of `CCOC(=O)C[C@H]1[C@H](OC(=O)c2cc3ccccc3oc2=O)[C@@H](NC(=O)Cc2ccc(OC)cc2)c2cc(OCCCO)ccc2N1C(=O)c1ccc2ccccc2n1`, the composite z-score in test [1] was -0.19; in test [2] it was 0.648; in test [3], -0.127; in test [4], 0.403; in test [5] it was 0.848; in test [6] it was 0.35. The composite z-score is 0.996 in [7]; 0.0814 in test [9]; -0.123 in [10]; 0.268 in test [11]; 0.773 in test [15]; -0.11 in test [17]. In addition, the composite z-score in test [18] was 0.68; in [19], 1.15; in test [20], -0.0241. In addition, the z-score in [8] is -1.07 (inactive); in [12] it was -0.724 (inactive); in test [13], -0.138 (inactive); in [14] it was -0.0607 (inactive); in test [16] it was 1.31 (inactive).

Take `[N-]=[N+]=NCc1ccccc1C[C@@]1(C(=O)NCc2ccccc2)N=C(c2ccc(OCCCO)cc2)O[C@@H]1c1ccccc1N=[N+]=[N-]`: the composite z-score in test [1] was found to be 0.298; in [2] it was 0.421; in test [3] it was 0.0075; in test [4], 0.629; in [5], 1.33; in [6] it was 1.07. For the same compound, the composite z-score in test [7] was found to be 1.1; in test [9], 1.27; in test [10], 0.143; in test [11], 1.18; in test [15], 2.88; in [17], 0.198. The composite z-score in test [18] was -0.247; in test [19], 0.412; in test [20] it was -0.0831. The z-score in test [8] was -1.81 (inactive); in test [12] it was -1.38 (inactive); in test [13] it was 1.57 (inactive); in test [14], 6.91 (inactive); in test [16], 0.213 (inactive).
